29 compounds from PubChem BioAssay (EPA / NIEHS) can be followed below.

The source made the active and inactive calls. How the source made its calls: active means hit-call score of the fitted dose curve at least 0.9, where 1 is the maximum; inactive means score below 0.9.

Read-out in one assay: not listed separately
Kind of assay: BSK_BT_PBMCCytotoxicity: PBMC Cytotoxicity Assessment in the BioMAP Diversity Plus: BT Assay (AID 2284225).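 Further: PBMC viability measured by Alamar Blue dye reduction fluorescence.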 To be noted: primary human B cells with PBMC. The gist of the method: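 PBMC (75,000/well) pretreated with compound 1 h, then activated with SEB and TSST-1 (20 ng/mL each final), incubated 90 h; Alamar Blue added 6 h, fluorescence read at 546/580 nm. Fitted relative to DMSO.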
On to `Oc1ccc(Cc2ccc(O)cc2)cc1`, for which the outcome was inactive.
Broadly, the AC50 is the concentration giving half of the maximal activity seen. For the compound `O=C1C=CC(=O)c2ccccc21`, the AC50 is 0.686 µM (active).
`CCOP(=S)(OCC)SCS(=O)(=O)C(C)(C)C`: the outcome was inactive.
As to `Nc1c(Oc2ccccc2)cc(O)c2c1C(=O)c1ccccc1C2=O`, the result was inactive.
For `O=c1oc2ccccc2c(O)c1C(CC(O)c1ccc(-c2ccc(Br)cc2)cc1)c1ccccc1` (stereo not drawn), the outcome was inactive.
In the case of `[Cl][Sn]([c]1ccccc1)([c]1ccccc1)[c]1ccccc1`, the AC50 was 0.617 µM (active).
Regarding `O=S(=O)(c1ccc(Cl)cc1)c1cc(Cl)c(Cl)cc1Cl`, the result was inactive.
Consider `Cc1cccc(OP(=O)(Oc2cccc(C)c2)Oc2cccc(C)c2)c1`, for which the outcome was inactive.
For the compound `CC(C)(C)c1cc([N+](=O)[O-])cc(C(C)(C)C)c1O`, the AC50 is 26.2 µM (active).
As for `c1ccc2sc(SNC3CCCCC3)nc2c1`, the AC50 was 30.8 µM (active).
For the compound `CCCCCCCCCCCCN(C)C`, the result was inactive.
With `N#CCCC(Br)(C#N)CBr` (stereo not drawn), the half-maximal activity concentration (AC50) was 9.18 µM (active).
Regarding `O=[N+]([O-])c1ccc(Nc2ccccc2)cc1`, the result was inactive.
As for `C=CC(Cl)CCl` (stereo not drawn), the result was inactive.
With `CCOP(=O)(OCC)SCCSCC`, the result was inactive.
As to `O=S(=O)(C(Cl)(Cl)Cl)C(Cl)(Cl)Cl`, the AC50 was 3.65 µM (active).
On to `CCOP(=S)(OCC)OP(=S)(OCC)OCC`, for which the result was inactive.
Regarding `C[C@]12CC[C@@H](O)C[C@@H]1CC[C@@H]1[C@@H]2CC[C@]2(C)C(=O)CC[C@@H]12`, the outcome was inactive.
For the compound `CC(C)=CC1C(C(=O)OCc2cccc(Oc3ccccc3)c2)C1(C)C` (stereo not drawn), the outcome was inactive.
With `Nc1ccc(N)cc1`, the result was inactive.
As to `CC(C)N(C(=O)CCl)c1ccccc1`, the half-maximal activity concentration (AC50) is 20 µM (active).
For `CCOC(=O)CC(=O)CCl`, the AC50 is 19 µM (active).
`Cc1ccccc1OP(=O)(Oc1ccccc1)Oc1ccccc1`: the outcome was inactive.
Regarding `Cc1cc(Cl)ccc1OC(C)C(=O)O` (stereo not drawn), the result was inactive.
`COCC(=O)N(c1c(C)cccc1C)[C@H](C)C(=O)OC`: the result was inactive.
Same read-out and setting: with `Cc1cc(C(C)(C)c2ccc(O)c(C)c2)ccc1O` the entry was “inactive”.
Turning to `CCOC(=O)C(SP(=S)(OC)OC)c1ccccc1` (stereo not drawn), the outcome was inactive.
As for `O=C(CCl)NCO`, the outcome was inactive.
Regarding `Oc1cccc(-c2ccccc2)c1`, the result was inactive.

Read-out in another assay: Secreted IgG (sIgG), gene 3500
The assay is described as follows: BSK_BT_sIgG: BioMAP Diversity Plus: BT Assay for Secreted IgG (sIgG) Biomarker Activity (AID 2284226). The conditions noted are these: primary human B cells with PBMC. The essentials: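 Human B cell plus PBMC co-culture; secreted IgG measured by ELISA 24 h after chemical dosing. Response fitted in positive direction relative to DMSO baseline.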
With `Oc1ccc(Cc2ccc(O)cc2)cc1`, the outcome was inactive.
For `O=C1C=CC(=O)c2ccccc21`, the AC50 was 0.251 µM (active).
For `CCOP(=S)(OCC)SCS(=O)(=O)C(C)(C)C`, the outcome was inactive.
For `Nc1c(Oc2ccccc2)cc(O)c2c1C(=O)c1ccccc1C2=O`, the result was inactive.
For the compound `O=c1oc2ccccc2c(O)c1C(CC(O)c1ccc(-c2ccc(Br)cc2)cc1)c1ccccc1` (stereo not drawn), the AC50 is 20.8 µM (active).
In the case of `[Cl][Sn]([c]1ccccc1)([c]1ccccc1)[c]1ccccc1`, the AC50 was 0.313 µM (active).
As for `O=S(=O)(c1ccc(Cl)cc1)c1cc(Cl)c(Cl)cc1Cl`, the AC50 is 20 µM (active).
Take `Cc1cccc(OP(=O)(Oc2cccc(C)c2)Oc2cccc(C)c2)c1`: the result was inactive.
In the case of `CC(C)(C)c1cc([N+](=O)[O-])cc(C(C)(C)C)c1O`, the AC50 is 2.8 µM (active).
On to `c1ccc2sc(SNC3CCCCC3)nc2c1`, for which the AC50 is 32 µM (active).
As to `CCCCCCCCCCCCN(C)C`, the result was inactive.
Regarding `N#CCCC(Br)(C#N)CBr` (stereo not drawn), the AC50 is 7.61 µM (active).
In the case of `O=[N+]([O-])c1ccc(Nc2ccccc2)cc1`, the AC50 is 12.9 µM (active).
As to `C=CC(Cl)CCl` (stereo not drawn), the result was inactive.
The same measure, in the same setting: with `CCOP(=O)(OCC)SCCSCC` the entry was “inactive”.
For the compound `O=S(=O)(C(Cl)(Cl)Cl)C(Cl)(Cl)Cl`, the AC50 was 2.2 µM (active).
As to `CCOP(=S)(OCC)OP(=S)(OCC)OCC`, the result was inactive.
Consider `C[C@]12CC[C@@H](O)C[C@@H]1CC[C@@H]1[C@@H]2CC[C@]2(C)C(=O)CC[C@@H]12`, for which the AC50 was 20 µM (active).
As to `CC(C)=CC1C(C(=O)OCc2cccc(Oc3ccccc3)c2)C1(C)C` (stereo not drawn), the concentration at half-maximal activity (AC50) was 13.8 µM (active).
Consider `Nc1ccc(N)cc1`, for which the outcome was inactive.
With `CC(C)N(C(=O)CCl)c1ccccc1`, the AC50 is 7.82 µM (active).
Take `CCOC(=O)CC(=O)CCl`: the AC50 was 4.86 µM (active).
For `Cc1ccccc1OP(=O)(Oc1ccccc1)Oc1ccccc1`, the AC50 is 30.9 µM (active).
For the compound `Cc1cc(Cl)ccc1OC(C)C(=O)O` (stereo not drawn), the outcome was inactive.
Still for that read-out and setting: with `COCC(=O)N(c1c(C)cccc1C)[C@H](C)C(=O)OC` the entry was “inactive”.
As for `Cc1cc(C(C)(C)c2ccc(O)c(C)c2)ccc1O`, the AC50 was 10 µM (active).
With `CCOC(=O)C(SP(=S)(OC)OC)c1ccccc1` (stereo not drawn), the outcome was inactive.
For `O=C(CCl)NCO`, the outcome was inactive.
Turning to `Oc1cccc(-c2ccccc2)c1`, the outcome was inactive.
